Screens from PubChem BioAssay.
GC-B act: GC-B (human) receptor activation; actives 0.11% (n = 370,000); AID 1920062; activation, % at 10 µM; HEK293-GC-B cells, CNP EC30, cGMP TR-FRET; 0% at EC30 CNP, 100% saturating CNP;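 active = activation at 10 µM reaching about 35% in either raw or pattern-adjusted values, limit read from the data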
GC-A act: GC-A (human) enzyme activation; P16066; HEK293 GC-A cells, cGMP TR-FRET, EC30 ANP; 0% at EC30 ANP, 100% saturating ANP; activation, % at 10 µM; actives 0.14% (n = 370,000); AID 1671463; in the data active = activation above about 40%
PLCg1 inh: PLC-gamma1 (human) inhibition, primary screen. actives 0.84% (n = 370,000). purified PLC-gamma1, fluorogenic substrate, fluorescence. inhibition, % at 12.2 µM; in the data active = inhibition above about 9.5%
PLCb3 inh: PLC-beta3 (human) inhibition, primary screen; Q01970; actives 0.18% (n = 370,000); Purified PLC-beta3, fluorogenic substrate, fluorescence; inhibition, % at 12.2 µM; in the data active = inhibition above about 11%;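 also: 0% = median of compound wells on plate and 100% = full blocker control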
* marks the source's active call; other numbers are inactive results; i = inactive. A selection: hits, their analogues and other compounds. The true share with any hit is near 1.2%.

SMILES | GC-B act | GC-A act | PLCg1 inh | PLCb3 inh
CCOC(=O)C1CCCN(C(=O)c2cc3nc(-c4ccc5c(c4)OCO5)cc(C(F)(F)F)n3n2)C1 (stereo not drawn) | 37* | 33 | -29 | -40
CCCc1nc(C)c2c(=O)[nH]c(-c3cc(S(=O)(=O)N4CCN(CC)CC4)ccc3OCC)nn12 | 65* | 53* | -1 | 2
CCOC(=O)c1cc(-c2csc(COc3ccc(Cl)cc3)n2)on1 | -4 | 58* | 0 | -4
CCC1NC(=O)c2ccccc2N1c1cccc(Cl)c1 (stereo not drawn) | -21 | -18 | -295 | -387
COCCNc1nc2c(-c3cccc(C(F)(F)F)c3)nnn2c2ccccc12 | 42* | 39 | -46 | -76
COc1cc(/C=N/NC(=S)NC(C)C)ccc1OCC(=O)Nc1c(C)cc(C)cc1C | 44* | 34 | -1 | 0
COC(=O)C1(C)CCc2c(ccc3ccccc23)C1=O (stereo not drawn) | 9 | 3 | -96 | -116
CCCOc1cccc(C(=O)NCCNC(=O)c2ccco2)c1 | -4 | -6 | 1 | -2
CCOC(=O)c1ccc(-c2ccc(/C=N/NC(=O)CN(c3ccccc3Br)S(C)(=O)=O)o2)cc1 | -8 | 2 | -18 | -25
O=C(CCN1CCCCCC1)c1ccccc1 | -1 | 71* | -1 | 2
O=C(NCCc1ccccc1F)C1CC(=O)N(c2ccccc2)C1 (stereo not drawn) | 0 | -1 | 4 | -1
O=C(CN1C(=O)/C(=C\c2ccco2)SC1=S)Nc1ccc(O)cc1C(=O)O | 2 | 1 | 33* | -26
CCCc1nnn(S(=O)(=O)c2ccc([N+](=O)[O-])cc2)c1CCC | 4 | -1 | 12* | 13*
COc1ccc2nc(NC(=O)c3cccc(N4C(=O)CCC4=O)c3)sc2c1 | 0 | 54* | -73 | -111
Cc1cccc2c(=O)n3c(cc12)-c1[nH]c2ccccc2c1CC3 | 35* | 38 | -357 | -478
CC(=O)Nc1nc2ccccc2n1CCN(C)C | 5 | 6 | 3 | 13*
C=CCN(CC#CC1=CCCCC1)Cc1ccc(OC)cc1OC | -4 | 1 | 0 | 2
CCCCC1CCC(C(=O)N(CCOC)c2c(N)n(CC(C)C)c(=O)[nH]c2=O)CC1 (stereo not drawn) | 0 | -6 | 14* | 2
CCC1(C)CC2(CCCN(CCC(=O)c3ccccc3)C2)CCO1 (stereo not drawn) | -1 | 43* | 5 | 1
COc1ccc(COc2cc(-c3cccc(OC)c3)nc3ccc(NC(C)=O)cc23)cc1 | 68* | 54* | i | i
O=C(Nc1nc2ccc(Cl)cc2s1)c1cccc(N2C(=O)CCC2=O)c1 | -5 | 74* | -15 | -21
O=c1n(Cc2ccccc2Cl)c2sc3c(c2c2ncnn12)CCCC3 | 39* | 25 | -1 | -1
COc1ccc(/C=N/Nc2nnc(Cc3ccccc3)c(=O)[nH]2)cc1 | -1 | 14 | 0 | -6
CCN1CCN(S(=O)(=O)c2ccc(Cl)c(C(=O)N(CCc3ccccc3)Cc3ccccc3)c2)CC1 | -6 | -3 | 5 | -4
O=C(CCl)Nc1ccccc1Sc1ccc(Cl)cc1 | -3 | 45* | 1 | 2
SMILES | GC-B act | GC-A act | PLCg1 inh | PLCb3 inh
COc1ccc2nc(NC(=S)N(C)C)sc2c1 | 2 | 8 | 15* | 9
Cc1sc2nc(C(C)Sc3n[nH]c(N)n3)[nH]c(=O)c2c1C (stereo not drawn) | -1 | 0 | -88 | -114
O=C(Nc1nc2cc3c(cc2s1)OCO3)c1cccc(N2C(=O)CCC2=O)c1 | 3 | 40 | -4 | -7
CN(c1ccccc1)S(=O)(=O)c1ccc(NC(=S)NC(=O)c2ccccc2)cc1 | 2 | 1 | 0 | 3
O=C(CCN1CCOCC1)c1ccc(Cl)cc1 | -4 | 58* | -1 | -3
O=C(Nc1cccc(OC(F)(F)F)c1)c1ccc(Br)o1 | 2 | -1 | -1 | -3
O=C(Cc1ccc([N+](=O)[O-])cc1)N/N=C/c1cccnc1 | 7 | 6 | 1 | -5
Cc1ccnc(N/C=C(/NC(=O)c2ccccc2)C(=O)N/N=C\c2ccc(Cl)cc2)n1 | 3 | 52* | 4 | -50
CCCNC(=O)COC(=O)c1cc(C)nc2ccccc12 | 3 | -4 | -5 | -7
COCCn1c(SCC(=O)Nc2cc(C)on2)nc2c([nH]c3ccccc32)c1=O | -2 | 50* | 5 | 2
O=C(CCN1CCC2CCC(C2)C1)c1ccc(F)cc1 (stereo not drawn) | -3 | 72* | -3 | -2
CNc1nc(N)c([N+](=O)[O-])c(Nc2ccccc2OC)n1 | -2 | 10 | 1 | -2
